# Measurements published in PubChem BioAssay AID1224862 (National Center for Advancing Translational Sciences (NCATS), 2016).
# Inconclusive results are not listed. Activity calls are given as the source filed them. Calls follow the shape of the dose curve; as a rule, active = well fitted cell-killing curve with a large enough effect; inconclusive = small, poorly fitted or top-dose-only effect, or effect the other way; inactive = flat fitted curve, though single readings scatter.
# Assay: Compound cytotoxicity measured by an ATP content assay as a counter-screen for lead compounds in human astrocytoma cell line (SNB-19)
# Details: SNB-19 astrocytoma viability, ATP luminescence; series mostly up to 46.1 µM; activity change, negative = cytotoxicity: at the top concentration
# Description: National Center for Advancing Translational Sciences [NCATS] Johns Hopkins University School of Medicine Florida State University Assay Overview: Many compounds can cause cytotoxicity at high compound concentrations. […] The compound cytotoxicity may also cause side effects or toxicity in human. Thus, the compound cytotoxicity needs to be measured in each cell type and each compound incubation time - same as these in the compound screening assay. The compound cytotoxicity can be measured by cell viability assays such as the ATP content assay. We use an ATP content assay kit for cell viability measurement. It measures ATP content (level) in human astrocytoma cell line (SNB-19) using a luminescence readout that is proportional to viable cell numbers. Decrease in the luminescence signal after the compound treatment indicates reduced cell viability and cell death caused by compound treatment.
# Assay Protocol Summary: The medium for SNB-19 cells is composed of RPMI 1640 (ATCC, Cat.# 30-2001), 10% fetal bovine serum (FBS) (GE healthcare Life Sciences, Cat.# SH30071.03), and 1% Pen/Strep (Gibco, Cat.# 15140-122). The ATP content assay kit (PerkinElmer, Cat.# 6016731) was used to determine cell viability. The reagent was reconstituted and prepared as described by the manufacturer. Cells were seeded in 384- or 1536-well assay plates and cultured at 37 C with 5% CO2 for 16 to 20 hours. The typical cell seeding density in the 1536-well plate assay is 250 cells/well in 3ul medium for SNB-19 cells in tissue culture treated plates. Compounds were added to cells and incubated for a specific time such as 6, 24, or 72 hours before addition of the reagent mixture of the ATP content assay kit at 1:1 ratio. After incubation at room temperature for 10 minutes, the luminescence intensity in assay plates was measured using a ViewLux plate reader (PerkinElmer). […] The percentage inhibitions of the decreased cell viability by small molecules were then calculated that indicate compound cytotoxicity.
SMILES,"activity change, negative = cytotoxicity",Potency
CCC(C(=O)O)c1ccc(N2Cc3ccccc3C2=O)cc1 (stereo not given),-10.4% (inactive),–
O=C(c1ccccc1)c1ccc2n1CCC2C(=O)O (stereo not given),0.488% (inactive),–
O=C(C=CC=Cc1ccc2c(c1)OCO2)N1CCCCC1,-3.2% (inactive),–
Cc1ccc(O)c(-n2nc3ccccc3n2)c1,-13.5% (inactive),–
Cc1nc(N)sc1-c1ccnc(Nc2ccc(N3CCOCC3)cc2)n1,8.47% (inactive),–
CC(C)(C)COc1ccc(-n2cc(C(=O)O)cn2)cc1C#N,4.08% [at 88.3 µM] (inactive),–
O=C(O)c1cccc(-c2noc(-c3ccccc3F)n2)c1,–,5.48 µM (active)
CC(C)(C)OC(=O)CN(Cc1ccc(Cl)cc1)Cc1ccc([N+](=O)[O-])s1,-23.7% [at 88.3 µM] (inactive),–
Cc1c(N)c(=O)n(-c2ccccc2)n1C,-1.88% (inactive),–
CN(C)CCCSc1ccccc1NC(=O)/C=C/c1ccccc1,-13.8% (inactive),–
Cc1csc(NC(=O)c2sc3nc4c(c(C(F)(F)F)c3c2N)CCC4)n1,–,4.35 µM (active)
O=C1c2ccccc2C(=O)c2c1ccc(O)c2O,0.319% (inactive),–
COc1ccc(-c2cc(=S)ss2)cc1,-1.94% (inactive),–
O=c1c(-c2ccc(O)cc2)coc2cc(OC3O[C@H](CO)[C@H](O)[C@H](O)[C@H]3O)cc(O)c12 (stereo not given in full),-18.9% (inactive),–
O=S(=O)(O)CCSSCCS(=O)(=O)O,-11.8% (inactive),–
CC(=O)Oc1ccccc1C(=O)Nc1ncc([N+](=O)[O-])s1,-25.3% [at 88.3 µM] (inactive),–
CC(C(=O)O)c1ccc2c(c1)[nH]c1ccc(Cl)cc12 (stereo not given),13.1% (inactive),–
CC(O)=C(C#N)C(=O)Nc1ccc(C(F)(F)F)cc1,–,8.69 µM (active)
NC(=O)c1cccc2[nH]c(-c3ccc([C@H]4CCCN4)cc3F)nc12,–,5.48 µM (active)
O=C(O)c1cc([N+](=O)[O-])ccc1NCCCc1ccccc1,-12% (inactive),–

SMILES,"activity change, negative = cytotoxicity",Potency
CCN1CCC(n2cc(CNc3cc(Cl)c4ncc(C#N)c(Nc5ccc(F)c(Cl)c5)c4c3)nn2)CC1,-2.47% (inactive),–
O=C(O)[C@@H](c1ccc(OCc2ccc3ccccc3n2)cc1)C1CCCC1,5.33% (inactive),–
CC(=C(CCOC(=O)C(C)C)SSC(CCOC(=O)C(C)C)=C(C)N(C=O)Cc1cnc(C)nc1N)N(C=O)Cc1cnc(C)nc1N,-24.1% (inactive),–
CC(C(=O)O)c1ccc(C(=O)c2cccs2)cc1 (stereo not given),12.4% (inactive),–
O=S(=O)(O)c1ccc2nc(-c3ccccc3)[nH]c2c1,1.86% (inactive),–
O=C(O)Cc1ccc(-c2ccccc2)cc1,9.96% (inactive),–
O=C(OCc1ccccc1)c1ccc(O)cc1,-20.4% (inactive),–
CC(=O)OC(C)OC(=O)C(C)c1ccc(-c2ccccc2)c(F)c1 (stereo not given),-19.8% (inactive),–
CC1=C(CO)C(=O)O[C@@H]([C@@H](C)[C@H]2CC[C@H]3[C@@H]4C[C@H]5O[C@]56[C@@H](O)C=CC(=O)[C@]6(C)[C@@H]4CC[C@]23C)C1,3.75% (inactive),–
COc1ccnc2c1CCCCC2S(=O)c1nc2ccccc2[nH]1 (stereo not given),-9.48% (inactive),–
Cc1cc(O)c2c(c1)C(=O)c1cc(O)cc(O)c1C2=O,-13% (inactive),–
O=C(O)CCC(=O)c1ccc(-c2ccccc2)cc1,-1.74% (inactive),–
CCCCCNC(=O)N1CCC(CN(Cc2ccc(Cl)cc2)Cc2ccc([N+](=O)[O-])s2)C1 (stereo not given),15.7% (inactive),–
CN1CC(=O)N/C1=N/C(=O)Nc1cccc(Cl)c1,-5.23% (inactive),–
COc1ccc(-c2cc(=O)c3c(O)cc(O)cc3o2)cc1O,25.9% (inactive),–
Nc1ccc(N=Nc2ccccc2)c(N)n1,9.65% (inactive),–
COc1cc2nc(N3CCN(C(=O)C4CCCO4)CC3)nc(N)c2cc1OC (stereo not given),7.25% (inactive),–
CC[C@]1(O)C[C@H]2CN(CCc3c([nH]c4ccccc34)[C@@](C(=O)OC)(c3cc4c(cc3OC)N(C=O)[C@H]3[C@@](O)(C(=O)OC)[C@H](OC(C)=O)[C@]5(CC)C=CCN6CC[C@]43[C@@H]65)C2)C1,0.512% (inactive),–
C[C@@H](O[C@H]1OCCN(Cc2n[nH]c(=O)[nH]2)[C@@H]1c1ccc(F)cc1)c1cc(C(F)(F)F)cc(C(F)(F)F)c1,-15.8% (inactive),–
CC(=O)Oc1cccc2c1C(=O)c1c(OC(C)=O)cc(C(=O)O)cc1C2=O,-12.9% (inactive),–
